NS1 function inh = influenza NS1 inhibition. Potency, µM (series often up to 46.1 µM), inactives show top-dose activity, positive = more growth. 0.4% of 270,000 active; calls by dose curve; also: potency is read from the fitted curve at half-maximal effect; actives are rising curves; nearly all actives have a fitted effect of over 50% in size
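In this qHTS, NS1 from influenza A is expressed in budding yeast, where it slows growth. Cells are switched from glucose to 2% galactose medium (pH 6.0, -URA), treated with compound, and growth recovery is read at OD600.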
Pf growth 96h = P. falciparum growth inhibition at 96 hour, primary screen for plastid delayed-death inhibitors. P. falciparum luciferase reporter growth, 96 h. Potency, µM (doses to about 28.7 µM), inactives show top-dose activity change, negative = inhibition, hits mostly inhibitors. 6.9% of 320,000 active. AID 504834; also: potency is read from the fitted curve at half-maximal effect; % is scaled to controls: 0 for no effect and ±100 for the full control effect
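P. falciparum expressing integrated firefly luciferase grown in erythrocytes (2% hematocrit, 0.05% parasitemia final) with compounds for 96 hours at 37 C, 5% CO2. Growth inhibition read as loss of luminescence after adding luciferase detection reagent.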
Pf growth 48h = inhibits P. falciparum growth in the first generation, 48 h; P. falciparum luciferase growth in erythrocytes, 48 h; Potency, µM (top dose mostly 28.7 µM), for inactives: top-dose activity change, negative = inhibition, hits mostly inhibitors; 5.9% of 310,000 active; AID 504832; also: potency is read from the fitted curve at half-maximal effect; % is scaled to controls: 0 for no effect and ±100 for the full control effect
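Cell-based growth assay: transgenic P. falciparum expressing firefly luciferase, cultured in red cells within RPMI 1640 containing 0.5% w/v Albumax, 24 mM bicarbonate and gentamycin. A drop in luciferase activity indicates inhibition.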
Shiga toxin inh = inhibitors of Shiga toxin in Vero cells | Vero cells, Shiga toxin protein synthesis inhibition reporter | inhibition, % at 38.7 µM | 9.2% of 290,000 active | AID 2315; in the data active = inhibition mostly above about 28%, no sharp cut-off; inactive = mostly below about 43%; also: 0% is about no effect
Cycloheximide cs = affects cycloheximide protein synthesis inhibition readout, counter-screen | 12% of 300,000 active | max response, % | cell reporter, cycloheximide protein synthesis inhibition counterscreen; in the data active = max response mostly above about 13%, no sharp cut-off; inactive = mostly below about 14%; also: read at 38.3 µM for the half of the compounds with a filed dose; 0% is about no effect
An asterisk follows results filed as active; i = inactive; ? = inconclusive; nt = not tested or not shown; [ ] = dose if it differs, or a comment. In the library only some 21% were active in any assay of this set; here they are far more common. Unless noted, calls follow the shape of the dose curve; as a rule, active = well fitted inhibition curve with a large enough effect; inconclusive = small, poorly fitted or top-dose-only effect, or another doubt; inactive = no such curve, though single readings can be large or run the other way.

SMILES | NS1 function inh | Pf growth 96h | Pf growth 48h | Shiga toxin inh | Cycloheximide cs
COc1ccccc1-c1ccc(SCc2cccc(C)c2)nn1 | nt | 11.7µM* | 10.4µM* | 29.3 | 22.7*
CCOC(=O)Nc1ccc2c(c1)N(C(=O)CCN1CCN3CCCC3C1)c1ccccc1CC2 (configuration not stated) | -10.6% | 14.7µM* | -28.3% | -9.6 | -4.8
Cc1nc2ccccc2c2oc(C(=O)NCCN3CCCCC3C)cc12 (configuration not stated) | -21.8% | ? | ? | -12.1 | 1.7
O=[N+]([O-])c1ccc(-c2nnc(CNC3CCCC3)o2)cc1 | nt | 5.0% | 19.2% | 19.7 | 12.5
Cc1cccc(N/C=C(\[N+](=O)[O-])S(=O)(=O)c2ccccc2)c1C | nt | 23.7% | 11.7µM* | -1.9 | 2.3
CCNC(=O)C1CCCN(c2nc(C)cc(C)n2)C1 (configuration not stated) | 1.0% | ? | 11.2% | -10.0 | -0.9
CCN1C(=O)c2cccc3c(S(=O)(=O)NCc4ccco4)ccc1c23 | -3.8% | ? | -26.2% | 18.4* | 23.1*
CC(=O)N1N=C2c3ccccc3CCC2C1c1cccs1 (configuration not stated) | 8.0% | ? | -12.6% | 4.4 | -3.2
CCCOc1ccc2nc(NC(=O)OC)sc2c1 | nt | -16.2% | -20.6% | nt | nt
COc1ccccc1CNC(=O)c1ccccc1C(=O)NC(C)(C)C(=O)NCc1ccccc1OC | -6.6% | 13.1µM* | 1.8% | -10.4 | -6.1
O=C(COc1ccc2ccccc2c1Br)NC(=S)Nc1cccc(CO)c1 | -4.7% | 6.9% | 38.9% | 22.1* | 50.7*
Cc1nn(CC(=O)Nc2ccc3nc4n(c(=O)c3c2)CCCC4)c(C)c1[N+](=O)[O-] | 9.2% | ? | 3.7% | -10.3 | -3.5
Cc1ccc(NC(=O)CSCC(=O)N=c2sccn2C)cc1 | nt | 9.4% | 0.4% | nt | nt
COc1ccc(C)cc1NC(=O)CSc1nc2ccccc2nc1N1CC(C)OC(C)C1 (configuration not stated) | ? | ? | ? | 6.1 | 0.6
Cc1ccc(OCCn2cnc3ccccc3c2=O)c([N+](=O)[O-])c1 | 10.3% | ? | 100.1% | 51.9* | 49.6*
CCc1ccc(NC(=O)C(=O)NNC(=O)COc2cccc(OC)c2)cc1 | -16.2% | 30.2% | 18.7% | -3.2 | -2.2
COc1cc(C2c3cc4c(cc3C(O[C@@H]3OC5COC(c6cccs6)OC5C(O)C3O)C3COC(=O)C23)OCO4)cc(OC)c1O (some centres not stated) | nt | 0.477µM* | 0.536µM* | nt | nt
CCOC(=O)c1c(C)c(C(=O)NCc2ccc3c(c2)OCO3)c(C)n1C | -8.6% | 101.2% | ? | 19.8 | -5.5
N/C(Cc1cccc2ccccc12)=N\OC(=O)c1ccccc1F | -17.5% | ? | ? | 23.2 | 22.7*
C=CCn1c(SCC(=O)Nc2ncc(Cc3ccc(Br)cc3)s2)nnc1-c1ccncc1 | 10.4% | ? | ? | 16.2 | 1.1
Cc1ccc(NC(=O)CC(=O)Nc2ccc(C)c(C)c2)cc1C | -7.2% | 6.3% | 26.2% | -7.9 | -5.5
NS(=O)(=O)c1ccc(NC(=O)CSc2ccccn2)cc1 | -11.9% | -17.7% | 15.4% | -4.2 | 8.0
CC1CCC/C(=N\NC(=S)Nc2ccccc2)C1 (configuration not stated) | 7.0% | -4.4% | 17.7% | 101.9* | 79.4*
O=C(NCC(=O)N(Cc1ccccc1)C(C(=O)NC1CCCC1)c1cccnc1)c1ccco1 (configuration not stated) | -2.1% | 16.5µM* | 0.7% | -4.7 | -3.8
O=S(=O)(c1ccc2c(c1)OCCO2)C1CCC(O)CC1 (configuration not stated) | nt | -3.5% | 17.0% | nt | nt
SMILES | NS1 function inh | Pf growth 96h | Pf growth 48h | Shiga toxin inh | Cycloheximide cs
NS(=O)(=O)c1ccc(NC(=S)NC2CCCCCC2)cc1 | -3.1% | -5.0% | -2.8% | 10.8 | -2.4
O=C(c1ccccc1)N1CCC2(CC1)NCCc1[nH]cnc12 | 1.8% | 36.7% | 40.4% | -3.5 | 12.9
O=C(NCc1ccc(F)cc1)C1CC(=O)N(C2CCCCCCC2)C1 (configuration not stated) | -7.9% | ? | 7.8% | -6.2 | 3.6
CCOC(=O)CCSc1nc2c(c(C(F)(F)F)c1C#N)CCC2 | -13.5% | -26.7% | 9.28µM* | -22.4 | -4.4
CCC(C)C(=O)Nc1nc2ccc(S(C)(=O)=O)cc2s1 (configuration not stated) | 2.8% | ? | 9.2% | 36.8* | 19.8*
C=Cn1cc[n+](CC(=O)c2ccc(Cl)cc2)c1 | 4.2% | ? | ? | nt | -4.2
O=C(COc1cccc2c1CCN(Cc1ccc(Br)cc1)C2=O)NCc1ccco1 | -4.1% | ? | ? | 64.7 | 29.4*
Cc1ccnc2nc(C(=O)OCCOc3ccc(Cl)cc3)nn12 | nt | 160.8% | 42.0% | -9.0 | 9.5
OCCC1CN(Cc2ccc(Oc3ncccn3)cc2)CCN1C1CCCC1 (configuration not stated) | -2.7% | ? | 13.6% | -1.7 | 1.0
Cc1ccc2c(Cl)c(C(=O)NC3CC3)sc2c1 | -16.0% | 111.0% | 86.5% | 61.1* | 47.1*
Cc1cc2ccccn2c1C(=O)c1ccccc1F | -37.9% | 34.4% | 11.5% | 22.1 | 6.0
CCOC(=O)c1c(NC(=S)Nc2ccc(F)cc2)sc2c1CCC2 | -2.9% | ? | nt | -9.1 | -3.3
CCCc1ccc(-c2cc(C(=O)N3CCN(c4ccccn4)CC3)c3ccccc3n2)cc1 | 25.9% | 5.22µM* | 5.7% | 31.5 | 48.8*
Oc1ccc(/C(Cc2ccccn2)=N\Nc2ccccc2)c(O)c1 | nt | 6.8% | 9.5% | -4.9 | -1.4
N#CCCNc1ccc(OCCC#N)cc1 | 6.1% | -18.9% | 7.7% | -22.6 | -5.2
COc1ccc(C(=O)Nc2cccc(C)c2)cc1 | -22.9% | 176.5% | i | 60.5* | 28.0*
O=C(COc1ccc(Br)cc1)N1CCc2ccccc2C1 | -48.6% | ? | -19.8% | 23.6 | 9.5
Cn1ccs/c1=N\C(=O)Nc1ccccc1 | -6.6% | 174.4% | 135.4% | 74.8* | 65.8*
Cc1nc(OCc2c(C)noc2C)c2ccccc2n1 | nt | 3.2% | -20.4% | 8.4 | -0.8
Cc1cc(C(=O)O)ccc1N/C=C1\CCCC(C)C1=O (configuration not stated) | -7.2% | nt | 168.6% | -3.4 | 13.4
CC1CCCN(C2=NC(=O)/C(=C/c3cn(-c4ccccc4)nc3-c3cccc(S(=O)(=O)N(C)C)c3)S2)C1 (configuration not stated) | 3.6% | 1.65µM* | ? | -6.6 | -2.5
Cc1ccc(/C=N/NC(=O)c2ccccn2)s1 | 13.1% | 168.0% | 115.6% | 43.6* | 48.9*
CCCc1cc(C(=O)N2CCN(C(c3ccccc3)c3ccccc3)CC2)no1 | -116.0% | ? | 11.7µM* | 7.0 | 5.4
O=C(COc1ccc(Cl)cc1)NCc1nnc2c3ccccc3c(-c3ccccc3)nn12 | 6.6% | 13.1µM* | -20.2% | -4.8 | -2.9
O=C(NC(=S)Nc1ccc2ncccc2c1)c1ccccc1 | nt | 56.0% | 311.7% | 74.7* | 51.8*
Cc1cccc(N2CCN(c3nnnn3-c3ccccc3)CC2C)c1 (configuration not stated) | -88.4% | 5.86µM* | nt | -5.2 | -1.7
COc1ccc(Nc2oc(COc3ccccc3F)nc2C#N)cc1 | 8.3% | ? | nt | 39.5 | -0.5
CCCOc1ccc(-c2c(C(=O)N/N=C/c3ccccc3OCC)nnn2-c2nonc2N)cc1 | 8.5% | 8.8% | 6.1% | -3.4 | -3.7
